Data from PubChem BioAssay.
Values without a mark were called inactive. Activity calls are given as the source filed them.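 The calls were made as follows: active = mean inhibition above 46.5%, the solvent-only control mean plus 3 SD; inactive = the rest.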

Target: Nuclear receptor coactivator 2 (Homo sapiens) (UniProt Q15596)
Test: inhibition of GAL4-SRC2 driven luciferase expression – cell-based, luminescence, HEK293, triplicate, confirmation (AID 652008);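 also: 0% = DMSO-treated cells and 100% = Gossypol at 36 µM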
Settings: HEK293 GAL4-SRC2 luciferase reporter, at 8.9 µM, stronger effect = higher value

Chain of Nuclear receptor coactivator 2 (Homo sapiens) (Q15596 whole entry, looked up, the tested form may be a part): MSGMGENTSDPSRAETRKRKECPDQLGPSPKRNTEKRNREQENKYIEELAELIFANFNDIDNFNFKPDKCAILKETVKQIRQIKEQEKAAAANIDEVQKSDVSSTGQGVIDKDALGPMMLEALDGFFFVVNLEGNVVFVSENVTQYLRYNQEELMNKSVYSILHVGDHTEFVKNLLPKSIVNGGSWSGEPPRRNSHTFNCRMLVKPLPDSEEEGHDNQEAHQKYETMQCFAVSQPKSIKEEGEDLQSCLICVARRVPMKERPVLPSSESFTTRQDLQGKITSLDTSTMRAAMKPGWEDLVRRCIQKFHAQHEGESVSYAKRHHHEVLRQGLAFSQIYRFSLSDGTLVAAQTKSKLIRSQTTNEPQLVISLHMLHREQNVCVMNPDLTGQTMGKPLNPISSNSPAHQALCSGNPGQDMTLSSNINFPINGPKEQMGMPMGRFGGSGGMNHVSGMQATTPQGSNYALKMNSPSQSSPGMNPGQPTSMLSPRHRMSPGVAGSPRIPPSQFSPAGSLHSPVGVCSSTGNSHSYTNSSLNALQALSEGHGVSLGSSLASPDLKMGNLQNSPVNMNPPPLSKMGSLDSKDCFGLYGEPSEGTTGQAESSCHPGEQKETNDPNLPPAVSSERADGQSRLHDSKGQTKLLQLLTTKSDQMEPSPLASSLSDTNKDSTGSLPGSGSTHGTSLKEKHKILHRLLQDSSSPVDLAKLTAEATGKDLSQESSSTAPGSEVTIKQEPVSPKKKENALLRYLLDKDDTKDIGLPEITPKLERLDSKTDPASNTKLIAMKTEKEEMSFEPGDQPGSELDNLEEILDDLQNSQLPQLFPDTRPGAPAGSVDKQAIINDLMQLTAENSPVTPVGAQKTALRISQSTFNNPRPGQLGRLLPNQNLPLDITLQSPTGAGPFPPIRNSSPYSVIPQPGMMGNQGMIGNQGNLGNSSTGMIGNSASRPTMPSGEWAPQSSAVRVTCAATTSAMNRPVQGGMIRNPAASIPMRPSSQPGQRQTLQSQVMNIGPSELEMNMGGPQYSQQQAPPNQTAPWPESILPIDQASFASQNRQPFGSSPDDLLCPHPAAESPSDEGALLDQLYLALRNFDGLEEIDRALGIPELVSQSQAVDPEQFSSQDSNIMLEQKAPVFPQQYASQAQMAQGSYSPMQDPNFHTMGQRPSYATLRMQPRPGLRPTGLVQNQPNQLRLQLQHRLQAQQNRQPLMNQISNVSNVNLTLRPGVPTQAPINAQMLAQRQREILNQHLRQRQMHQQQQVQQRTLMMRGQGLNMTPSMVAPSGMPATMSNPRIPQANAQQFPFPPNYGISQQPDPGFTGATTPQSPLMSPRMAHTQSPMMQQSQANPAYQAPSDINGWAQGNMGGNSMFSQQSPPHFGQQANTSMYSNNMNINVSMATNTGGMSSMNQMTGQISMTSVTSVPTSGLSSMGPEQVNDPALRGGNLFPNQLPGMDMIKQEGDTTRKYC

SMILES | inhibition
COc1ccc(N(C(=O)CCl)C(C(=O)NC2CCCCC2)c2cccnc2)cc1 (centres undefined) | 69% (active)
O=S(=O)(Nc1cc(Sc2ncn[nH]2)c(O)c2ccccc12)c1ccccc1 | 12.2%
COCC(C)n1c(C)cc(C(=O)COC(=O)c2cccn2C)c1C (centres undefined) | 57.2% (active)
Brc1ccc2ncnc(Nc3ccc(N4CCOCC4)cc3)c2c1 | 39.9%
CC1CCN(C2=NC(=O)/C(=C/c3ccccc3F)S2)CC1 | 15.4%
CC(=C/c1ccccc1)/C=N/n1c(-c2ccncc2)n[nH]c1=S | 45%
COCCn1c(C)cc(C2=NNC(=NC3CC3)SC2)c1C | 96.7% (active)
CC(=O)/C(N=Nc1ccc2c(c1)OCCO2)=C(\C)O | 65.4% (active)
c1ccc(CCc2nn3c(-c4ccncc4)nnc3s2)cc1 | 50.8% (active)
COCCn1c(C)cc(C(=O)COc2ccc(C)nc2[N+](=O)[O-])c1C | 59.5% (active)
COc1ccc(-c2cc(=O)oc3c(C)c(O)ccc23)cc1 | 23.3%
N#CC(C#N)c1ccnc2ccccc12 | 36.4%
Nc1ncnc(N2CCc3ccccc32)c1[N+](=O)[O-] | 55.2% (active)
CN1CCN(c2ccc(NC(=O)N3CCc4ccccc43)cc2)CC1 | 53.1% (active)
CS(=O)(=O)N(CCC#N)Cc1ccc(/C=C2\C(=O)Nc3ccccc32)o1 | 11.8%
O=C(NC1CCCCC1)C(c1cccnc1)N(C(=O)CCl)c1ccc(F)cc1 (centres undefined) | 64.8% (active)
C=C1C(=O)O[C@H]2C[C@H]1[C@@H](OC(C)=O)C/C(C)=C/CC/C(C)=C\CC[C@]2(C)O | 28.4%
Cc1cc(N2CCOCC2)c2c(N)c(Br)cc(C)c2n1 | 54.8% (active)
Nc1ncccc1C(=O)OCC(=O)N1CCN(S(=O)(=O)c2ccc(Cl)cc2)CC1 | 25.8%
Cc1nc(SCC(=O)Nc2nc3ccccc3s2)c(C#N)c(C)c1C | 96.9% (active)

SMILES | inhibition
CC(C)(CO)CNc1ccn2nccc2n1 | 27.5%
CCN(CC)c1ccc(/C=N/Nc2nc(C)cc(=O)[nH]2)c(O)c1 | 29.6%
CCOc1cc(/C=C2\COc3ccccc3C2=O)cc(Br)c1OCC(=O)N(C)C | 34%
CCOc1ccc(Nc2ncnc3ccc([N+](=O)[O-])cc23)cc1 | 47.4% (active)
Nc1ccc(-c2nc3c(Cl)cc(N)cc3[nH]2)cc1 | 71.7% (active)
Cn1nc(C(F)(F)F)c(C#N)c1N1CCN(c2ccccc2)CC1 | 27.6%
CC1=C(C(=O)OCc2ccc3c(c2)OCO3)C(c2ccc(O)c([N+](=O)[O-])c2)NC(=O)N1 (centres undefined) | 33.6%
Cc1ccc(-n2c(C)c([N+](=O)[O-])c3ccc(O)c(CN(C)C)c32)cc1 | 41.4%
COc1ccc(-n2c(C)c([N+](=O)[O-])c3ccc(O)c(CN4CCCCC4)c32)cc1 | 48.4% (active)
CCN(CC)Cc1c(O)ccc2c([N+](=O)[O-])c(C)n(-c3ccc(OC)cc3)c12 | 41.4%
Cc1cc(C(=O)CN2C(=O)c3ccccc3S2(=O)=O)c(C)n1C(C)C | 59.6% (active)
NNC(=O)c1cc2ccccc2cc1O | 77.8% (active)
CC(C)(C)OC(=O)NCCCCCNC(=O)c1nc[nH]c1C(=O)NCCCCCNC(=O)OC(C)(C)C | 34.1%
Cc1cc(Sc2nnc(/N=C/N(C)C)s2)c2ccccc2n1 | 24.6%
COc1cccc(NC(=O)Nc2nc(-c3ccc(OC)c(OC)c3)cs2)c1 | 92.9% (active)
CCCN(CC(=O)Nc1ccccc1C)C(=O)CCl | 75.8% (active)
CC(=O)c1sc(NC(=O)C2(F)C(F)(F)C(F)(F)C(F)(F)C(F)(F)C2(F)F)nc1C | 23.9%
c1ccc(CNc2ncnc3ccccc23)cc1 | 48.8% (active)
Cc1ccc(Sc2c(C=O)c3ccccc3n2C)cc1 | 42.5%
